The results in this text go back to PubChem BioAssay (EPA / NIEHS).

Several values for one entry are separate records, joined by “and”; a condition that tells them apart may be missing. Equal values may be shown once. Results filed as inconclusive are left out. Some structures have more than one record in an assay (separate samples or runs), and their calls can disagree. Activity calls are given as the source filed them. Rule for the calls: active = hit-call score of the fitted dose curve at least 0.9, where 1 is the maximum; inconclusive = response in the unintended direction; inactive = score below 0.9.

For test [1], the target named is mouse Estrogen Receptor alpha (Era), Esr1 (gene 13982) (UniProt P19785). As to the kind of experiment: NVS_NR_mERa: NovaScreen (NVS) Nuclear Receptor Binding Assay for mouse Estrogen Receptor alpha (Era) (AID 2283378).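 Note: hit means loss of bound radioligand signal relative to DMSO.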 The procedure, abridged: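 Measurements come from scintillation counting after filtration, taken 18 hours after chemicals were added to a cell-free mouse Era preparation with radioligand. Screening was duplicate at 25 uM, with concurrent positive and negative controls and confirmatory concentration series for actives.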

The target of test [2] is Estrogen receptor beta (Homo sapiens) (UniProt Q92731). As to the kind of experiment: OT_ER_ERbERb_1440: Odyssey Thera (OT) 24-hour HEK293T Protein-Complementation Assay for Estrogen Receptor-beta/-beta Homodimer (AID 2283380).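 Note: scored as signal increase over DMSO baseline for both agonists and antagonists.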 Put shortly:
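HEK293T cells stably expressing ER beta LBD (aa 310-547) homodimer fragment-complementation reporter, dosed 24 h. Cells formaldehyde-fixed, Draq5-stained; gain in nuclear (agonist) or nuclear plus cytoplasmic (antagonist) fluorescence versus DMSO read by laser scanning cytometry.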

The target in test [3] is Retinoic acid receptor RXR-alpha (Homo sapiens) (UniProt P19793). As to the kind of experiment: OT_NURR1_NURR1RXRa_0480: Odyssey Thera (OT) 8-hour HEK293T Protein Complementation Assay for Nurr1/retinoid X receptor (RXR) (AID 2283385). The procedure, abridged:
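Compounds are applied to HEK293T cells carrying Nurr1 and RXRα linked to reporter fragments. After 8 h, fluorescence intensity reports heterodimer formation, with DMSO as baseline.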

Test [4] has the same target. The test can be described thus: OT_NURR1_NURR1RXRa_1440: Odyssey Thera (OT) 24-hour HEK293T Protein Complementation Assay for Nurr1/retinoid X receptor (RXR) (AID 2283386). Put shortly:
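Measured as fluorescence from a reconstituted split reporter, this 24 h HEK293T complementation assay scores compound-induced gain of Nurr1/RXRα association relative to DMSO.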

Test [5] addresses Peroxisome proliferator-activated receptor gamma (Homo sapiens) (UniProt P37231). The test can be described thus: NVS_NR_hPPARg: NovaScreen (NVS) Nuclear Receptor Binding Assay for human Peroxisome Proliferator-activated Receptor gamma (PPARg) (AID 2283370). The procedure, abridged:
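Extracted receptor protein, cell-free; compound incubated 2 h then fluorescence polarization read. Baseline: DMSO. Actives from 25 uM duplicate screen re-run across concentrations.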

Test [6] deals with Bile acid receptor (Homo sapiens) (UniProt Q96RI1). As to the kind of experiment: OT_FXR_FXRSRC1_0480: Odyssey Thera (OT) 8-hour HEK293T Protein-Complementation Assay for Farnesoid X receptor/SRC-1 Co-activator (AID 2283383). The procedure, abridged: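 Co-activator recruitment to FXR was measured in living HEK293T cells, where interaction of the two fused partners restored an active fluorescent reporter. Signal gain after 8 h treatment was referenced to DMSO.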

Test [7] has the same target. The test can be described thus: OT_FXR_FXRSRC1_1440: Odyssey Thera (OT) 24-hour HEK293T Protein-Complementation Assay for Farnesoid X receptor/SRC-1 Co-activator (AID 2283384). The procedure, abridged: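 Cell-based binding reporter: interaction of FXR with SRC-1 brings reporter fragments together, giving a fluorescence signal read 24 h after dosing of HEK293T cells.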

Test [8] concerns the target Peroxisome proliferator-activated receptor gamma (Homo sapiens) (UniProt P37231). As to the kind of experiment: OT_PPARg_PPARgSRC1_0480: Odyssey Thera (OT) 8-hour Protein-Complementation Assay for Peroxisome Proliferator-activated Receptor Gamma / SRC-1 Co-activator (AID 2283387).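 Note: nuclear to cytoplasmic split Venus YFP fluorescence ratio reporting PPARg SRC-1 interaction.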 Put shortly: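 Split-YFP (IFP1/IFP2) PPARg/SRC-1 reporter, HEK293T, 37 °C, 5% CO2; 8 h compound; formaldehyde fix + Draq5; high-content imaging, N/C ratio, ≥350 cells/image, positive direction vs DMSO.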

Test [9] has the same target. The test can be described thus: OT_PPARg_PPARgSRC1_1440: Odyssey Thera (OT) 24-hour Protein-Complementation Assay for Peroxisome Proliferator-activated Receptor Gamma/ SRC-1 Co-activator (AID 2283388).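 Note: nuclear to cytoplasmic ratio of reconstituted Venus YFP fluorescence in fixed imaged cells.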 The procedure, abridged: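 Cells carrying the PPARg/SRC-1 fragment-complementation reporter receive compound for 24 hours, are fixed and counterstained with Draq5, then imaged. Increased nuclear relative to cytoplasmic YFP fluorescence above DMSO baseline indicates binding activity.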

In test [10] the target is Estrogen receptor (Homo sapiens) (UniProt P03372). As to the kind of experiment: OT_ERa_GFPERaERE_0120: Odyssey Thera (OT) 2-hour HeLa Transcription Induction Assay for Estrogen Receptor (AID 2283382). Put shortly: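 Measures ESR1 pathway reporter gain-of-signal in HeLa cells after a 2-hour treatment, detected as fluorescent protein induction by microscopy, DMSO as baseline.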
Sequence of Estrogen receptor (Homo sapiens) (P03372 whole entry, looked up): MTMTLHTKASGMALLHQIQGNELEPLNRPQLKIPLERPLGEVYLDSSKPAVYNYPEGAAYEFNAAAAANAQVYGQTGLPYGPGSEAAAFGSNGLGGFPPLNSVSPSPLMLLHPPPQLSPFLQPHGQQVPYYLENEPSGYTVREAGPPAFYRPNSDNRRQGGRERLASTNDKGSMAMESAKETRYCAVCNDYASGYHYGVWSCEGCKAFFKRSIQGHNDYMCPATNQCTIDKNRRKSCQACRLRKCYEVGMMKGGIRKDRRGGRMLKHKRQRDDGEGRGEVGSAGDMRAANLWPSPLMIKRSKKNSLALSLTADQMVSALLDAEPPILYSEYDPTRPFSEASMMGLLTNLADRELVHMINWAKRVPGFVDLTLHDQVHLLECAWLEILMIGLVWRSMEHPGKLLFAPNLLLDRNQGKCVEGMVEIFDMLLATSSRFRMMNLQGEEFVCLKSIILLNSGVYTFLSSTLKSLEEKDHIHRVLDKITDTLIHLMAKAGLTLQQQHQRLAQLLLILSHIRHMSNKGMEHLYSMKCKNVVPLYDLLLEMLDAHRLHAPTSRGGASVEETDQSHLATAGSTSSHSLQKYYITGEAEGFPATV

Sequence of Peroxisome proliferator-activated receptor gamma (Homo sapiens) (P37231 whole entry, looked up): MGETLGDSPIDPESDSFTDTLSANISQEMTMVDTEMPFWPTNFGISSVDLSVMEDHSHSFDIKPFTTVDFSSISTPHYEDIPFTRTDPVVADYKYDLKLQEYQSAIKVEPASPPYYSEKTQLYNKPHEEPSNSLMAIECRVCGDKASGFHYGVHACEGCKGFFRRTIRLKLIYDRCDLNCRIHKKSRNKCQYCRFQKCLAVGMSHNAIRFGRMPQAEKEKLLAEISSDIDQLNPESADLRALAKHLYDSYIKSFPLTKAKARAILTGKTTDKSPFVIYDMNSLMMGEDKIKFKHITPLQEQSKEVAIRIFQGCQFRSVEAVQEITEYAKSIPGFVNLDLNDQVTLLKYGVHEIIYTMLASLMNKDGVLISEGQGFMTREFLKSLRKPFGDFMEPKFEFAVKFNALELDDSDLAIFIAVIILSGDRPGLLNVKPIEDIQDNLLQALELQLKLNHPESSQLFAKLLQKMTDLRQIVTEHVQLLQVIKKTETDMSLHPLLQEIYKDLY
Sequence of Bile acid receptor (Homo sapiens) (Q96RI1 whole entry, looked up, the tested form may be a part): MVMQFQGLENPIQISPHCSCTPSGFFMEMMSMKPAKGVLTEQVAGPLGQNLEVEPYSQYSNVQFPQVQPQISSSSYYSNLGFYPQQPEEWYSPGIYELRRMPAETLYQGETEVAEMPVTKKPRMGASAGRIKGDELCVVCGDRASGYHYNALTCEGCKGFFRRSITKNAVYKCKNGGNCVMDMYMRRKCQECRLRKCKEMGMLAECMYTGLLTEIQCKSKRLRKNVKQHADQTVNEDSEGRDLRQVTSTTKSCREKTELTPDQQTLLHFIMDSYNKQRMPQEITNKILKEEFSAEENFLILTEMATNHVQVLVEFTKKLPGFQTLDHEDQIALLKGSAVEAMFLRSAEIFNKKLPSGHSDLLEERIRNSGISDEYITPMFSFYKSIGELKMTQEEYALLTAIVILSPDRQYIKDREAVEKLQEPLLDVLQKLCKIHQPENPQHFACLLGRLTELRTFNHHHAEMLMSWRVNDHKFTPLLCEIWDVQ
Sequence of mouse Estrogen Receptor alpha (Era), Esr1 (gene 13982) (P19785 whole entry, looked up): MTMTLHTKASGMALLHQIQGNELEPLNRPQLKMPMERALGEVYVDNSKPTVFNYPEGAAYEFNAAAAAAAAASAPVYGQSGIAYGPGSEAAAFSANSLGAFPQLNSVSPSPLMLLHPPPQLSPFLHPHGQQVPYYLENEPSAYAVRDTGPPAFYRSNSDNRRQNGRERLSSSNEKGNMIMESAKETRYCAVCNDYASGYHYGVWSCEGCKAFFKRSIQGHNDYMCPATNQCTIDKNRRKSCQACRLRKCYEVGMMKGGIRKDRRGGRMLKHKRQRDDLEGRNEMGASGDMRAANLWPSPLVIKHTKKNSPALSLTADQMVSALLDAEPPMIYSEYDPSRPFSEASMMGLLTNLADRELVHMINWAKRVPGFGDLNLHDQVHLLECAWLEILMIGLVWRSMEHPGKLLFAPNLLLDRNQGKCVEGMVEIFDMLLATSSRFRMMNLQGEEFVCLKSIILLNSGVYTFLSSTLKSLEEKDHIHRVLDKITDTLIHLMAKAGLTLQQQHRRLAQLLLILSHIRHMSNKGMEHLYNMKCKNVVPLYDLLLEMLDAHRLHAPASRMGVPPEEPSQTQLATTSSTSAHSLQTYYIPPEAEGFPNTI
Sequence of Retinoic acid receptor RXR-alpha (Homo sapiens) (P19793 whole entry, looked up, the tested form may be a part): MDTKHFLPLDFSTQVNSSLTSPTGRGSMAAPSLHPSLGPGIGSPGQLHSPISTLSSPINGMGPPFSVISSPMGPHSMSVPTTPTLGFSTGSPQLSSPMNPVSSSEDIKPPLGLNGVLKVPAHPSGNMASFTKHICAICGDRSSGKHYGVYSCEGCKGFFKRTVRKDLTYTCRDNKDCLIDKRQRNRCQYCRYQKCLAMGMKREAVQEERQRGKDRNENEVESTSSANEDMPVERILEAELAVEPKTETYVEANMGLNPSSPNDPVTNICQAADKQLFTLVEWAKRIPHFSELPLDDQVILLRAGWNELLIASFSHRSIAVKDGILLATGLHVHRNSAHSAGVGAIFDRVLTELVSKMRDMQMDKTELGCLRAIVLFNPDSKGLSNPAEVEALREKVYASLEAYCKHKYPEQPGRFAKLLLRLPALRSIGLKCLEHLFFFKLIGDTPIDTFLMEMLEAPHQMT
Sequence of Estrogen receptor beta (Homo sapiens) (Q92731 whole entry, looked up, the tested form may be a part): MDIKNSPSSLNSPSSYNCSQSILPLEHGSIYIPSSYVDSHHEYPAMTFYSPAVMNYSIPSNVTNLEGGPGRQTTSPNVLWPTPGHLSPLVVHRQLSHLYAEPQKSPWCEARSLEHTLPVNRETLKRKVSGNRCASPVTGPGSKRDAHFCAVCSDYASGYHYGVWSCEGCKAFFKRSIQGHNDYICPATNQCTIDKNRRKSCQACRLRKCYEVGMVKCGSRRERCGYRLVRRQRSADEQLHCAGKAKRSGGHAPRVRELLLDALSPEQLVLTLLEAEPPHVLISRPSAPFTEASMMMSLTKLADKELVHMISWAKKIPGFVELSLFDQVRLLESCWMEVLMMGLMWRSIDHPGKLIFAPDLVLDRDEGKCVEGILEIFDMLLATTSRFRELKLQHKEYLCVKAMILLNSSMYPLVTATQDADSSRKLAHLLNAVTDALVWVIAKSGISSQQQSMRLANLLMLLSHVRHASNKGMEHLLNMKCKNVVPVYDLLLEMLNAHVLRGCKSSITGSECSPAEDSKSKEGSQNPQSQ

`CC(=O)[C@@]1(O)CC[C@H]2[C@@H]3CCC4=CC(=O)CC[C@]4(C)[C@H]3CC[C@@]21C`: the AC50 in [1] is 10.1 µM (active). The call in test [1], in [2], in [3] and in test [4] was inactive.

With `CCCCC(CC)CO` (stereo unspecified), the AC50 in [5] was 0.00905 µM (active). The result in [2], in test [6], in test [7], in test [4], in test [8] and in [9] was inactive.

Turning to `CCCCC(CC)COC(=O)CCCCCCCC(=O)OCC(CC)CCCC` (stereo unspecified), the result in test [1], in test [6], in test [3] and in test [4] was inactive.

In the case of `COc1ccc(C(=O)Nc2nc3ccccc3c(NCc3ccccc3)c2C#N)cc1`, the compound was classed as inactive in test [2], in test [10], in test [6], in [4], in test [8] and in test [9]. In addition, in [7], the AC50 was 14.4 µM (active).

Regarding `CC(=O)CC(c1ccccc1)c1c(O)c2ccccc2oc1=O` (stereo unspecified), the result in [4] was inactive.

With `CCCCCCCC(=O)OC`, the compound was classed as inactive in test [2], in [10], in test [4], in test [8] and in test [9].

For `Cc1occc(=O)c1O`, the result in [4], in test [8] and in [9] was inactive.

In the case of `O=C1c2c(O)cccc2Cc2cccc(O)c21`, the compound was called inactive in test [6], in test [7], in test [4], in [8] and in test [9].

For the compound `CC(C)(C)c1ccccc1`, the outcome in test [2] and in [4] was inactive.

For `CCCCOC(=O)CCCCC(=O)OCCCC`, the compound was called inactive in test [2], in [4], in test [8] and in test [9].

For the compound `N[C@@H](Cc1c[nH]c2ccccc12)C(=O)O`, the compound was classed as inactive in [2], in test [3], in test [4], in [8] and in test [9].

As for `CCCC(=O)O`, the outcome in [4], in test [8] and in [9] was inactive.

As for `CC1(C)C(=O)NC(=O)N1CO`, in [2], the AC50 is 57.3 µM (active). Further, the compound was classed as inactive in test [10], in [8] and in test [9].

As for `C/C=C/c1ccc(OC)cc1`, the outcome in test [2], in [8] and in test [9] was inactive.

With `CC(=O)OC1CC(C)OC(C)O1` (stereo unspecified), the call in test [2], in [6], in test [4], in [8] and in [9] was inactive.

With `CC(C)c1cccc(C(C)C)c1NC(=O)NS(=O)(=O)c1cc(C(C)(C)O)co1`, the outcome in test [2], in test [6], in [7], in test [3] and in [4] was inactive.

For the compound `CS(=O)(=O)c1ccc([C@@H](C[C@H]2CCC(=O)C2)C(=O)Nc2cnccn2)cc1Cl`, the call in test [2], in [10], in test [3], in test [8] and in test [9] was inactive.

Turning to `CC(=O)OCC(COC(C)=O)OC(C)=O`, the compound was classed as inactive in test [2], in test [4], in test [8] and in [9].

As to `CC(=O)O[C@]1(C(C)=O)CC[C@H]2[C@@H]3C=C(Cl)C4=CC(=O)[C@@H]5C[C@@H]5[C@]4(C)[C@H]3CC[C@@]21C`, the call in test [2], in [8] and in test [9] was inactive. Also, the AC50 in [4] is 82.6 µM (active).

Consider `Nc1nc(Cl)nc2c1ncn2[C@H]1C[C@H](O)[C@@H](CO)O1`, for which the AC50 was 15.2 µM (active) in test [6]; 21.1 µM (active) in test [7]; 50 µM (active) and 41.2 µM (active) in test [3]; 46.7 µM (active) and 44.1 µM (active) in test [4].

As for `COC(=O)CCC(=O)OC`, the call in [10], in [6], in test [7], in test [3], in test [4] and in test [8] was inactive. The compound was classed as inactive in test [9].

In the case of `COC(=O)CCCC(=O)OC`, the outcome in [7], in test [3] and in [4] was inactive.

As for `O=NO`, the result in test [4], in test [8] and in test [9] was inactive.

With `CCCCCCC(C=O)=Cc1ccccc1`, the compound was classed as inactive in [2], in [7], in test [4], in test [8] and in test [9]. Further, the AC50 in [6] was 50 µM (active); in [3], 73.4 µM (active).

On to `c1ccc2occc2c1`, for which the call in [10], in [7], in [3], in [8] and in test [9] was inactive.

For the compound `O=[Si]=O`, the call in test [2], in [10], in test [8] and in test [9] was inactive.

Regarding `CC(C)c1cccc(C(C)C)c1`, the compound was called inactive in test [10], in test [6], in [3], in test [4], in test [8] and in test [9].

Consider `CCCC[C@H]1CN(CC2CCOCC2)C(=O)OC12CCN(C1(C)CCN(C(=O)c3c(C)ncnc3C)CC1)CC2`, for which the compound was called inactive in test [4], in test [8] and in [9].

Turning to `CC(C)COC(=O)CCCCC(=O)OCC(C)C`, the result in [6], in [7], in [4], in test [8] and in test [9] was inactive.

With `CC(=O)S[C@H](C(=O)N[C@H]1Cc2ccccc2[C@H]2CCC[C@@H](C(=O)O)N2C1=O)C(C)C`, the compound was called inactive in test [6], in test [3], in [4], in test [8] and in [9].

As for `O=C(O)c1cccnc1`, the call in test [2], in test [7], in test [8] and in test [9] was inactive.

With `O=C(O)c1[nH]n(-c2ccc(S(=O)(=O)O)cc2)c(=O)c1N=Nc1ccc(S(=O)(=O)O)cc1`, the compound was called inactive in [10], in test [7], in test [3], in test [4], in test [8] and in test [9].

On to `NC=O`, for which the compound was classed as inactive in test [2], in [8] and in test [9].

Turning to `Cc1cn([C@H]2C=C[C@@H](CO)O2)c(=O)[nH]c1=O`, the outcome in test [2], in test [6], in test [3], in test [8] and in test [9] was inactive.
